Source: PubChem BioAssay (National Center for Advancing Translational Sciences (NCATS))
CHX counter – Cycloheximide Counterscreen for Small Molecule Inhibitors of Shiga Toxin. cell reporter, cycloheximide protein synthesis inhibition counterscreen. 300,000 tested, 12% active. max response, %; in the data active means max response mostly above about 13%, no sharp cut-off; inactive means mostly below about 14%; further: read at 38.3 µM for the half of the compounds with a filed dose; 0% is about no effect
Pf growth 48h – Primary qHTS for delayed death inhibitors of the malarial parasite plastid, 48 hour incubation. P. falciparum luciferase growth in erythrocytes, 48 h. Potency, µM (doses to about 28.7 µM), for inactives: at the highest dose activity change, negative = inhibition, usual class: inhibitors. 310,000 tested, 5.9% active; further: potency means the concentration at half of the fitted maximal effect; on the % scale 0 is the no-effect control and ±100 the full control effect
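In quantitative HTS format, infected erythrocytes bearing luciferase-reporter parasites were treated for a single generation at 37 C. Luminescence after adding detection reagent served as the growth measure.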
SARS PLP yeast – qHTS of Yeast-based Assay for SARS-CoV PLP; S. cerevisiae expressing SARS-CoV PLpro, growth rescue; Potency, µM (series often up to 32.9 µM), inactives show top-dose activity, positive = growth rescue, usual class: activators; 330,000 tested, 0.19% active; AID 485353, 2010; calls by dose curve; further: potency means the concentration at half of the fitted maximal effect; 0% is about no effect; nearly all actives have a fitted effect of over 55% in size
Pf growth 96h – Primary qHTS for delayed death inhibitors of the malarial parasite plastid, 96 hour incubation | 320,000 tested, 6.9% active | P. falciparum luciferase reporter growth, 96 h | Potency, µM (highest dose often 28.7 µM), without a hit: at the highest dose activity change, negative = inhibition, actives largely listed as inhibitors | AID 504834, 2011; further: potency means the concentration at half of the fitted maximal effect; on the % scale 0 is the no-effect control and ±100 the full control effect
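P. falciparum expressing integrated firefly luciferase grown in erythrocytes (2% hematocrit, 0.05% parasitemia final) with compounds for 96 hours at 37 C, 5% CO2. Growth inhibition read as loss of luminescence after adding luciferase detection reagent.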
NS1 inh – qHTS Assay for Inhibitors of Influenza NS1 Protein Function; Potency, µM (top dose mostly 46.1 µM), inactives show top-dose activity, positive = more growth; 270,000 tested, 0.4% active; calls by dose curve; further: potency means the concentration at half of the fitted maximal effect; actives are rising curves; nearly all actives have a fitted effect of over 50% in size
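Growth recovery, yeast-based: influenza A NS1 expressed in S. cerevisiae causes slow growth, and suppressors are detected by OD600. The parent strain without NS1 is used as positive control.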
Shiga toxin inh – A qHTS for Small Molecule Inhibitors of Shiga Toxin; Vero cells, Shiga toxin protein synthesis inhibition reporter; inhibition, % at 38.7 µM; 290,000 tested, 9.2% active; AID 2315, 2010; in the data active means inhibition mostly above about 28%, no sharp cut-off; inactive means mostly below about 43%; further: 0% is about no effect
* marks the source's active call; other numbers are inactive results. A selection: hits, their analogues and other compounds. The true share with any hit is near 21%. Unless noted, the call rests on the fitted dose curve; in most records, active means well fitted inhibition curve with a large enough effect; inconclusive means small, poorly fitted or top-dose-only effect, or another doubt; inactive means no such curve, though single readings can be large or run the other way.

`S=C(NCCC(c1ccccc1)c1ccccc1)Nc1ccc(Cl)cc1` gave CHX counter -1.1, Pf growth 48h 0.1%, SARS PLP yeast -24.1%, Pf growth 96h 42.0%, NS1 inh -59.3% and Shiga toxin inh 1.0.
For N#Cc1cnn(-c2nc(SCc3ccccc3)nc3sc4c(c23)CCCC4)c1N the results were CHX counter -2.1, Pf growth 48h 13.1%, SARS PLP yeast 0.3%, Pf growth 96h inconclusive, NS1 inh 7.9% and Shiga toxin inh -12.8.
Screening O=C1c2ccccc2NC(c2ccc([N+](=O)[O-])cc2)N1O (centres undefined) returned CHX counter 1.2, Pf growth 48h inconclusive, SARS PLP yeast inconclusive, Pf growth 96h 20.3%, NS1 inh -3.9% and Shiga toxin inh -6.9.
CC1Cc2cc(S(=O)(=O)NCc3ccccc3)ccc2N1C(=O)C1CC1 (centres undefined) was read as CHX counter 26.4*, Pf growth 48h 25.6%, SARS PLP yeast 3.3%, Pf growth 96h inconclusive, NS1 inh 1.3% and Shiga toxin inh 1.9.
For Cc1nc(-c2ccncc2)nc(NCCNc2ncccc2C(F)(F)F)c1Cl the results were CHX counter -1.7, Pf growth 48h 10.4µM*, SARS PLP yeast -9.9%, Pf growth 96h inconclusive, NS1 inh -8.9% and Shiga toxin inh 3.5.
`O=C(C1COc2ccccc2O1)N1CCN(Cc2ccccc2)CC1` (centres undefined) gave CHX counter -3.4, Pf growth 48h 29.5%, SARS PLP yeast 5.5%, Pf growth 96h 8.28µM* and NS1 inh -3.7%.
Cc1c(C(=O)OCC(=O)N(C)c2ccccc2)oc2ccccc12 was read as CHX counter 27.9*, Pf growth 48h 14.5%, SARS PLP yeast -3.0%, Pf growth 96h 53.2%, NS1 inh -36.6% and Shiga toxin inh 50.2*.
`Cc1ccc(CNC(=O)CSc2nnc(CNC(=O)c3ccccc3)o2)cc1` gave CHX counter 5.1, Pf growth 48h -7.7%, SARS PLP yeast 1.9%, Pf growth 96h -2.7%, NS1 inh 3.9% and Shiga toxin inh 8.1.
For CSCCC(NC(=O)COc1ccccc1)C(=O)NC1CCC(C)CC1 (centres undefined) the results were Pf growth 48h -13.9%, SARS PLP yeast -4.6% and Pf growth 96h -26.9%.
Screening Cc1[nH]n(-c2ccccc2)c(=O)c1C=NCc1ccco1 returned CHX counter 41.2*, Pf growth 48h 75.3%, SARS PLP yeast -0.2%, Pf growth 96h 11.8%, NS1 inh -3.8% and Shiga toxin inh 97.8*.
Screening COC(=O)c1ccc(Nc2nc3ccc(C)cc3n3cnnc23)cc1 returned CHX counter 17.0, Pf growth 48h 99.9%, SARS PLP yeast -0.1%, Pf growth 96h -11.3%, NS1 inh -1.0% and Shiga toxin inh 50.9.
O=c1c2c(nc3nc(NCc4cccc(Cl)c4)[nH]n13)CCC2 was read as CHX counter 2.0, Pf growth 48h 8.4%, SARS PLP yeast 5.3%, Pf growth 96h 19.5% and Shiga toxin inh 13.7.
`COc1ccc(N(C)S(=O)(=O)c2cccc(C(=O)NC3CCCC3)c2)cc1` gave CHX counter 4.8, Pf growth 48h 10.4µM*, SARS PLP yeast -0.2%, Pf growth 96h inconclusive and Shiga toxin inh 7.8.
Cc1cc(-c2csc(NC(=O)C3=COCCO3)n2)c(C)n1C was read as Pf growth 48h inconclusive, SARS PLP yeast 1.7% and Pf growth 96h inconclusive.
`Nn1c(CN2CCCCC2)nc2ccccc2c1=O` gave CHX counter -0.6, Pf growth 48h 32.4%, SARS PLP yeast 1.0%, Pf growth 96h 2.33µM*, NS1 inh -0.9% and Shiga toxin inh -1.8.
`Cc1ccc(C(=O)NCCN2CCNC2=O)cc1` gave CHX counter 27.8*, Pf growth 48h 41.5%, SARS PLP yeast -0.1%, Pf growth 96h 24.2%, NS1 inh -1.8% and Shiga toxin inh 58.3*.
`Cc1cc(NC(=O)C(C)Oc2ccc(Cl)cc2Cl)n(-c2ccccc2)n1` (centres undefined) gave CHX counter 0.9, SARS PLP yeast -10.7%, Pf growth 96h 5.86µM*, NS1 inh -61.6% and Shiga toxin inh -12.8.
For CC(C)(C)c1ccc(S(=O)(=O)NNC(=O)c2cc3ccccc3[nH]2)cc1 the results were CHX counter 27.3*, Pf growth 48h 68.9%, SARS PLP yeast -10.5%, Pf growth 96h 178.5%, NS1 inh inconclusive and Shiga toxin inh 53.5*.
Screening CCC1CCc2c(sc(NC(=O)c3cnccn3)c2C(N)=O)C1 (centres undefined) returned CHX counter -2.6, Pf growth 48h 68.9%, SARS PLP yeast 1.8%, Pf growth 96h -16.3% and NS1 inh -13.1%.
`CCCc1cc(=O)oc2cc(C)cc(OC(C)C(=O)NCc3cccnc3)c12` (centres undefined) gave CHX counter -5.9, Pf growth 48h 8.28µM*, SARS PLP yeast -15.5%, Pf growth 96h 4.65µM*, NS1 inh 1.8% and Shiga toxin inh -7.8.
For CC(C)(C)OC(=O)NC(CO)c1cn([C@@H](Cc2cc3ccccc3[nH]2)C(=O)N2CCN(C(=O)OC(C)(C)C)CC2)nn1 (some centres undefined) the results were CHX counter -2.1, Pf growth 48h inconclusive, SARS PLP yeast 1.1%, Pf growth 96h inconclusive, NS1 inh 5.1% and Shiga toxin inh -0.6.
Screening COc1ccc(C(=O)C=CNNC(=O)c2ccc(Cl)cc2)cc1 returned CHX counter 15.7*, Pf growth 48h inconclusive, SARS PLP yeast 0.3%, Pf growth 96h 3.5% and NS1 inh 1.0%.
`Cc1ccc2[nH]c(=O)c(CN(CCc3ccccc3)Cc3nnnn3CC3CCCO3)cc2c1` (centres undefined) gave CHX counter 9.6, Pf growth 48h inconclusive, SARS PLP yeast 13.7%, Pf growth 96h inconclusive, NS1 inh -11.6% and Shiga toxin inh 1.6.
O=C(Cn1cnc2ccccc2c1=O)Nc1nnc(SCc2ccc(Cl)cc2)s1 was read as CHX counter -2.2, Pf growth 48h 2.0%, SARS PLP yeast 1.4%, Pf growth 96h -10.0%, NS1 inh 0.7% and Shiga toxin inh -2.6.
For O=C(C[n+]1ccccc1)N/N=C/c1ccc(C(=O)O)cc1 the results were Pf growth 48h -6.4%, SARS PLP yeast -9.1% and Pf growth 96h -11.0%.
Screening COCCn1c(C)cc(C2=NNC(=Nc3ccccc3F)SC2)c1C returned CHX counter 94.8*, SARS PLP yeast -5.8%, Pf growth 96h 3.7µM*, NS1 inh 22.2% and Shiga toxin inh 103.8*.
